Sampled rows, rich in hits. Any-hit rate of the full collection: about 2.8%.
WRN inhibitor – blocks human WRN helicase. Potency, µM (series often up to 114 µM), hits mostly inhibitors. Q14191. 360,000 tested, 0.46% active. AID 651768. WRN helicase unwinding, fluorescent forked duplex, kinetic; note: nearly all actives have a fitted effect of over 55% in size
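Fluorescence dequenching readout, ex 525 nm/em 598 nm, kinetic mode: forked duplex DNA (100 nM final) with adjacent fluorophore and quencher unwound by WRN (20 nM final) with 2 mM ATP. Compound preincubation 15 min, room temperature.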
POLK inh – inhibitors of human DNA polymerase kappa; Q9UBT6; purified Pol kappa, fluorescent DNA synthesis assay, 10 min; Potency, µM (doses to about 107 µM), actives largely listed as inhibitors; 400,000 tested, 0.53% active
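50 nM final substrate added after 15 min RT preincubation of 10 nM Pol kappa with compound; fluorescence read at 0 and 10 min.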
Pol iota inh – DNA polymerase iota (human) inhibition; Q9UNA4; Pol iota fluorescent replication assay, 10 min; Potency, µM (titrated, usually from 115 µM), hits mostly inhibitors; 390,000 tested, 1% active
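Fluorescent replication assay read twice, at 0 min and 10 min after adding 50 nM (final) substrate. Enzyme (10 nM) and compounds were first incubated 15 min at room temperature; enzyme-free buffer wells were negative controls.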
Pol beta inh – blocks human DNA polymerase beta activity; Pol beta primer extension/strand displacement, fluorescence kinetic; Potency, µM (highest dose often 114 µM), most hits filed as inhibitors; 340,000 tested, 1.3% active
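Curves were derived by four-parameter Hill fits of normalized qHTS data. The kinetic fluorescent primer-extension read was taken at 0 and 10 min after 50 nM substrate, following a 15 min room-temperature preincubation of 10 nM enzyme with compounds.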
PI5P4K alpha inh – inhibitors of human PI5P4K alpha | 330,000 tested, 1.2% active | P48426 | PI5P4Kalpha enzyme, ADP-Glo luminescence, 60 min; stronger effect = lower value | AID 652105 | max response, %; active = max response of -50% or lower; inconclusive = between -30% and -50%; inactive = -30% or higher; note: value at the top dose of about 77 µM
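Controls without substrate or without enzyme flank wells where PI5P4Kalpha converts substrate using 5 microM ATP (final). Incubation lasts 60 minutes at room temperature; ADP formed is read by ADP-Glo luminescence.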
Pol eta inh – inhibitors of human DNA polymerase eta. Q9Y253. recombinant Pol eta, fluorescent DNA replication assay. Potency, µM (doses to about 114 µM), most hits filed as inhibitors. 390,000 tested, 1.2% active. AID 588591
Target sequence (Q9Y253 whole entry, looked up): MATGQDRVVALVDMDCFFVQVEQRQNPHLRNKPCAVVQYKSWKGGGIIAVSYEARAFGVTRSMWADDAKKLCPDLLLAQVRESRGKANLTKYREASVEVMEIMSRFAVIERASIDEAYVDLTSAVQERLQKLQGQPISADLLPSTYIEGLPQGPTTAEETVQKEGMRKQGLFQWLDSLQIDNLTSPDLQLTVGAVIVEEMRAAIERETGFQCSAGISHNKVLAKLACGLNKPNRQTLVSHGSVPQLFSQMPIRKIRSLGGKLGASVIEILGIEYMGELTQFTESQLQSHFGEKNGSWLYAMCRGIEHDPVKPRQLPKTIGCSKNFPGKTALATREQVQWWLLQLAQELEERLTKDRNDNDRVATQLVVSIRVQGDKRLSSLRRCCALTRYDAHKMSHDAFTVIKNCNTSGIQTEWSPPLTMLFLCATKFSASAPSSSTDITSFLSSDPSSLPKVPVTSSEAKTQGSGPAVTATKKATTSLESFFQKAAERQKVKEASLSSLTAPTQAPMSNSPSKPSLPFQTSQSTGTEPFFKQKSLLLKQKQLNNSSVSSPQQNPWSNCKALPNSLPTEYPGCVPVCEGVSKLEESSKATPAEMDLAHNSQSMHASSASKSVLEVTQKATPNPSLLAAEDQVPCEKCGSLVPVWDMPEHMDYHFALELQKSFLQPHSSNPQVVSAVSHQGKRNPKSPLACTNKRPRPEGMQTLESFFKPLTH
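Pol eta at 10 nM preincubated with compounds 15 min at room temperature; reaction started with fluorescent substrate (50 nM final) and read kinetically at 0 and 10 min.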
Hits are given with their value; n = inactive; u = inconclusive; x = no result given; ! = not active in a repeat; [ ] = dose if it differs, or a comment. Unless noted, calls come from the whole dose curve; as a rule, active = well fitted curve in the direction sought with a large enough effect; inconclusive = small, poorly fitted or top-dose-only effect, or another doubt; inactive = no such curve, though single readings can be large; an effect the other way counts as inactive or inconclusive.

SMILES	WRN inhibitor	POLK inh	Pol iota inh	Pol beta inh	PI5P4K alpha inh	Pol eta inh
Cc1ccccc1-n1c(SCC(=O)Nc2ccc(Cl)cc2Cl)nc(O)cc1=O	x	n	n	n	x	n
Cc1nn2c(=O)cc(COC(=O)c3cccc(NC(=O)CCc4ccccc4)c3)nc2s1	x	n	u	n	x	n
Cc1ccc(C(=O)NCCN2CCC(n3c(=O)[nH]c4ccccc43)CC2)cc1F	n	x	x	x	n	x
CCc1ccc(NC(=O)CSc2c(C)cnc3c2c(=O)n(C)c(=O)n3C)cc1	x	n	n	n	x	n
Cc1ccc(-c2cc(C(=O)Nc3c(C(=O)c4ccc(C)c(F)c4)oc4ccccc34)no2)cc1	x	n	n	n	x	n
CCOc1cc(Br)cc(C(c2c(C(=O)O)[nH]c3ccccc23)c2c(C(=O)O)[nH]c3ccccc23)c1O	n[11.6 µM]	u	n	u	n	79µM
Cc1cccc(Nc2nnc(SCC(=O)c3ccc(O)cc3O)s2)c1	n	n	n	n	n	n
O=c1cc(-c2ccccc2)nc(/C=C/c2ccccc2)[nH]1	n	n	n	n	n	n
Cc1cc(C(=O)NNS(=O)(=O)c2cc(C(=O)O)ccc2Cl)c(C)n1-c1ccccc1	n	u	u	x	n	22µM
Cc1c(C(=O)Nc2nc(-c3ccccn3)cs2)oc2ccccc12	n	u	u	x	-59	u
Oc1c(Cl)cc(Cl)cc1C=Nc1ccc(N2CCOCC2)cc1	u	n	n	n	n	n
COc1ccc(C(=O)Nc2ccc(-c3nc4ncccc4o3)cc2)cc1	x	n	n	n	x	n
Cc1cc(C)cc(OCC(=O)NCC2(N3CCOCC3)CCCCC2)c1	x	n	n	n	x	n
Cc1ccc(C2C(C#N)=C(N)Oc3n[nH]c(-c4ccccc4)c32)o1 (centres undefined)	u	n	n	n	-67	u
O=C(COC(=O)CNC(=O)c1ccc([N+](=O)[O-])o1)Nc1ncc(C(F)(F)F)cc1Cl	n	n	n	x	n	n
N#CCCn1cc(C(=O)CN2C(=O)NC3(CCc4ccccc43)C2=O)c2ccccc21 (centres undefined)	n	x	x	x	n	n
C=CCOc1cccc(C2/C(=C(/O)c3ccc4c(c3)CC(C)O4)C(=O)C(=O)N2CCN2CCOCC2)c1 (centres undefined)	n[11.6 µM]	n	89µM	n	n	n
COc1ccc(C(=O)COC(=O)CN2CC(=O)Oc3ccccc32)cc1Br	n	n	25µM	u	n	n
CCOC(=O)c1c(SCC(=O)Nc2nc3ccc(C)cc3s2)nc(=O)[nH]c1C	x	n	89µM	u	x	n
CC(=O)NCCc1ccc(C(=O)COC(=O)c2cc(C)oc2C)cc1	n	n	n	x	n	n
O=S(=O)(O)c1ccc2c(N=Nc3ccc(S(=O)(=O)O)c4ccccc34)c(O)c(S(=O)(=O)O)cc2c1	x	45µM	45µM	x	x	x
O=C(NC1CCCc2ccccc21)c1cccc(S(=O)(=O)N2CCOCC2)c1 (centres undefined)	n	n	n	n	n	n
Oc1ccc(NCc2cccs2)cc1	n	n	31.6µM	n	n	n
Cc1[nH]c(=O)[nH]c(=O)c1S(=O)(=O)Nc1ccc(F)cc1Cl	n	n	n	n	n	n
COc1cc(/C=C(\C#N)C(=O)NCCc2ccccc2)cc(OC)c1O	n	n	n	n	u	n
SMILES	WRN inhibitor	POLK inh	Pol iota inh	Pol beta inh	PI5P4K alpha inh	Pol eta inh
CCNc1ccc(Br)cc(C(=O)/C=C/c2ccc(Cl)cc2)c1=O	n[11.6 µM]	u	u	28µM	u	40µM
CCn1nc(C)c(CN2CCC(n3nccc3NC(=O)Cc3ccccc3)CC2)c1C	n	n	n	n	n	n
S=c1[nH]nc2ccccn12	n	n	n	x	-85	n
O=C1NC2c3c(I)sc(I)c3C(=O)C2O1 (centres undefined)	n	n	n	x	n	n
O=[N+]([O-])c1ccc(NN=Cc2ccco2)nc1	n[11.6 µM]	u	44.7µM	x	u	50.1µM
O=C(N/N=C/c1ccc(OC(=O)c2ccccc2)c([N+](=O)[O-])c1)c1ccc(O)cc1	n	n	n	n	-79	n
Cc1cccc(N2C(=O)CSC2c2cccnc2)c1 (centres undefined)	n	n	n	100µM	x	n
CCOc1cc(C(c2c(C)[nH][nH]c2=O)c2c(C)[nH][nH]c2=O)cc(Cl)c1O	n	n	25µM	n	n	n
Cc1ccc(S(=O)(=O)/N=C2\C=C(Nc3ccc(O)cc3)C(=O)c3ccccc32)cc1	u	n	44.7µM	x	n	u
CC(=O)c1ccccc1OCC(O)CN1CCN(CCN2C(=O)c3cccc4cccc(c34)C2=O)CC1 (centres undefined)	n	n	n	40µM	n	n
Cc1ccc(-c2cc(-c3ccc(F)cc3)c(C#N)c(N)n2)o1	n	n	n	n	-67	n
COc1cc(OC)c2c(-c3ccccc3)cc(=O)oc2c1C(CC(=O)N1CCN(c2ccccc2)CC1)c1ccc2c(c1)OCO2 (centres undefined)	x	x	x	50.1µM	x	x
O=[N+]([O-])c1cc(C(F)(F)F)cc([N+](=O)[O-])c1Sc1n[nH]c(C(F)(F)F)n1	u	n	25µM	n	n	n
Cc1ccnc2nc(C(=O)OCC(=O)c3ccc(NC(=O)CC(C)C)cc3)nn12	n	n	u	x	n	u
CC1(C)CC[C@]2(C(=O)O)CC[C@]3(C)C(=CC[C@@H]4[C@@]5(C)CC[C@H](O)C(C)(C)[C@@H]5CC[C@]43C)[C@@H]2C1	n	n	n	n	u	n
CC1(c2nnc(Cc3ccccc3)o2)CC(c2ccccc2[N+](=O)[O-])=NO1 (centres undefined)	n	n	n	x	-51	n
Cc1ccc(C(=O)Nc2cc(-c3nc4ncccc4o3)ccc2C)c(C)c1	x	n	n	n	x	79µM
O=C(O)c1ccc(Oc2nc3ccccc3s2)cc1	n	n	n	x	n	n
CC1(C)c2ccccc2N2CC(=O)N(CC(N)=O)C21C (centres undefined)	56µM	45µM	u	45µM	x	u
Nc1ccccc1C(=O)/C=C/c1ccc2c(c1)OCO2	n	n	n	n	n	n
CCOC(=O)C1=C(CS(=O)(=O)c2ccc(F)cc2)NC(=O)NC1c1ccc(O)c(O)c1 (centres undefined)	n[11.6 µM]	44.7µM	25.1µM	u	n	u
COc1ccc2c3c(cccc13)N(C)N=C2C	u	n	3.2µM	n	n	u
Cc1ccccc1C(=O)O/N=C(\N)c1ccc([N+](=O)[O-])cc1	n	n	n	n	n	n
COc1ccccc1C(=O)NC(=S)NNC(=O)c1sc2ccccc2c1Cl	n	n	n	n	-52	u
COc1ccc2c(C)c(CC(=O)NCc3ccccc3Cl)c(=O)oc2c1OC	x	n	n	45µM	x	n
CCCCC/C=C/C=C1/C(=O)C=C[C@@H]1C/C=C\CCCC(=O)O	x	3.2µM!	x	x	x	x
NN1C(=O)c2cccc3c(C(=O)O)ccc(c23)C1=O	n	n	n	n	-63.6	u
O=C(C[n+]1ccccc1Br)c1ccc(O)c(O)c1	x	n	n	x	x	x
